# Laboratory results taken from a collection of fitness landscapes (doi:10.1126/science.1257360).
# Over roughly 140,000 sequences, “enrichment ratio after two sorts for PhoP signalling” has its median near 0; the highest 2% begin near 11. The sample as a whole holds a higher share of the highest values than the screen did.
# B1: PhoQ; a variant is named by its letters at X, in order, P23837 (parent)
# chain: MKKLLRLFFPLSLRVRFLLATAAVVLVLSLAYGMVALIGYSVSFDKTTFRLLRGESNLFYTLAKWENNKLHVELPENIDKQSPTMTLIYDENGQLLWAQRDVPWLMKMIQPDWLKSNGFHEIEADVNDTSLLLSGDHSIQQQLQEVREDDDDAEMTHSVAVNVYPATSRMPKLTIVVVDTIPVELKSSYMVWSWFIYVLSANLLLVIPLLWVAAWWSLRPIEALAKEVRELEEHNRELLNPATTRELTSLVRNLNRLLKSERERYDKYRTTLTDLTHSLKTPLXXLQXXLRSLRSEKMSVSDAEPVMLEQISRISQQIGYYLHRASMRGGTLLSRELHPVAPLLDNLTSALNKVYQRKGVNISLDISPEISFVGEQNDFVEVMGNVLDNACKYCLEFVEISARQTDEHLYIVVEDDGPGIPLSKREVIFDRGQRVDTLRPGQGVGLAVAREITEQYEGKIVAGESMLGGARMEVIFGRQHSAPKDE
# Variants of: B1
# Experiment: enrichment ratio after two sorts for PhoP signalling (ratio (wild type AVST 3.29)); higher = more functional
# Settings: with PhoP (E. coli)
row,Variant,enrichment ratio
1,IGIE,≤ 0.25
2,KYVT,≤ 0.25
3,PQLS,≤ 0.25
4,PYIW,≤ 0.25
5,WQLE,≤ 0.25
6,LTLE,≤ 0.25
7,GYLE,≤ 0.25
8,GTLE,14.3
9,GQLE,14.3
10,YTLE,3.23
11,TWHD,≤ 0.25
12,YYAE,≤ 0.25
13,KCKS,≤ 0.25
14,HTMI,1.06
15,WRCP,≤ 0.25
16,FWNS,≤ 0.25
17,AVWR,≤ 0.25
18,AVGM,3.94
19,AVSH,12.4
20,AVCC,8.73
21,AVCK,16.2
22,AVWM,≤ 0.25
23,AVPM,1.53
24,AVAM,3.19

row,Variant,enrichment ratio
1,AVTM,12.4
2,AVMH,11.8
3,AVTH,9.18
4,AVCV,5.84
5,MFGF,≤ 0.25
6,LYKG,≤ 0.25
7,ASIY,3.82
8,VFVG,≤ 0.25
9,DYAM,≤ 0.25
10,DHDS,≤ 0.25
11,AVAT,≤ 0.25
12,NVCM,≤ 0.25
13,PVCG,≤ 0.25
14,AVTI,10.4
15,AVAH,13.4
16,NVCG,≤ 0.25
17,AVCH,13
18,TVAH,3.22
19,NVCH,≤ 0.25
20,AVCG,16
21,FVCM,2.91
22,AVCM,15.4
23,DWKH,≤ 0.25
24,QWAC,≤ 0.25

row,Variant,enrichment ratio
1,PYDI,≤ 0.25
2,SRND,≤ 0.25
3,DGIY,≤ 0.25
4,KFTT,≤ 0.25
5,MWVS,≤ 0.25
6,NKPN,≤ 0.25
7,STYR,≤ 0.25
8,AVCE,≤ 0.25
9,AVCS,8.99
10,AVCI,21.8
11,RVVQ,≤ 0.25
12,VRPL,≤ 0.25
13,IQLV,≤ 0.25
14,AQHP,≤ 0.25
15,AQQQ,≤ 0.25
16,AEFQ,3.73
17,ACVQ,2.26
18,AEIV,4.76
19,AEIQ,24.4
20,AQIQ,27.9
21,ACHP,≤ 0.25
22,AEIA,15.4
23,AEIE,≤ 0.25
24,AEHP,≤ 0.25

row,Variant,enrichment ratio
1,ACIQ,11.8
2,KAHK,≤ 0.25
3,LFVQ,≤ 0.25
4,MTRG,≤ 0.25
5,YDCD,≤ 0.25
6,TFDY,≤ 0.25
7,SERL,≤ 0.25
8,WHLP,≤ 0.25
9,KMMG,≤ 0.25
10,ADIQ,21.4
11,AKIQ,≤ 0.25
12,AEIL,28.2
13,AEYL,6.74
14,AEII,16.4
15,AEPM,0.861
16,AEIM,15.7
17,AHIQ,≤ 0.25
18,AEIS,10.8
19,AEIT,2.48
20,AENL,≤ 0.25
21,THTQ,1.45
22,EWAP,≤ 0.25
23,GFIS,≤ 0.25
24,LHFN,≤ 0.25

row,Variant,enrichment ratio
1,NVLT,≤ 0.25
2,SCYK,≤ 0.25
3,DWIV,≤ 0.25
4,KRHG,≤ 0.25
5,NHPL,≤ 0.25
6,KIDW,≤ 0.25
7,GARI,≤ 0.25
8,QYLE,≤ 0.25
9,FEPL,≤ 0.25
10,QDSM,≤ 0.25
11,QSSM,15.9
12,QRSM,≤ 0.25
13,TPSM,≤ 0.25
14,QPSM,≤ 0.25
15,QQSM,13.3
16,QIAI,2.26
17,SIKG,≤ 0.25
18,LGAF,≤ 0.25
19,VRDP,≤ 0.25
20,HMSS,≤ 0.25
21,PMDA,≤ 0.25
22,SGDG,≤ 0.25
23,SGTS,7.16
24,SGWG,≤ 0.25

row,Variant,enrichment ratio
1,SGTI,16.7
2,SGTG,15.9
3,SGTA,7.55
4,AGFW,≤ 0.25
5,VWNV,≤ 0.25
6,GLKA,≤ 0.25
7,ENWV,≤ 0.25
8,NKIG,≤ 0.25
9,PDHR,≤ 0.25
10,HRML,≤ 0.25
11,NAML,≤ 0.25
12,KAML,≤ 0.25
13,HTML,11.7
14,HYML,≤ 0.25
15,TAML,25.8
16,DPPS,≤ 0.25
17,QECY,≤ 0.25
18,SNCY,7.63
19,MECY,4.09
20,SECY,13.7
21,IQCY,≤ 0.25
22,SRCY,≤ 0.25
23,KYCY,≤ 0.25
24,TQCY,15.8

row,Variant,enrichment ratio
1,DWCY,≤ 0.25
2,SQCY,12.2
3,RNCY,≤ 0.25
4,TECY,16.2
5,GSCQ,8.75
6,GDAQ,≤ 0.25
7,TRTV,9.35
8,SEWD,≤ 0.25
9,KVEG,≤ 0.25
10,LQIG,≤ 0.25
11,FQTT,≤ 0.25
12,SETT,12.6
13,AKTT,3.25
14,EQTT,≤ 0.25
15,LTTT,≤ 0.25
16,MKTT,≤ 0.25
17,TTTT,12.1
18,SRTT,≤ 0.25
19,YTTT,≤ 0.25
20,KYTT,≤ 0.25
21,TKTT,11.6
22,TQTT,23.1
23,YAIP,≤ 0.25
24,IDRF,≤ 0.25

row,Variant,enrichment ratio
1,ATER,≤ 0.25
2,NGCY,≤ 0.25
3,PIGE,≤ 0.25
4,SMQQ,≤ 0.25
5,IGVV,≤ 0.25
6,ISAV,0.486
7,ADQP,≤ 0.25
8,APWD,≤ 0.25
9,PTFA,≤ 0.25
10,KRKW,≤ 0.25
11,MIGL,1.45
12,KCTT,≤ 0.25
13,SQTT,11.4
14,LCTT,≤ 0.25
15,VCTT,≤ 0.25
16,SITT,6.9
17,KSTT,≤ 0.25
18,MMTT,≤ 0.25
19,ICTT,11.9
20,SPTT,≤ 0.25
21,TSTT,15.1
22,FCTT,≤ 0.25
23,SCTT,11.4
24,GPRY,≤ 0.25

row,Variant,enrichment ratio
1,TYWS,≤ 0.25
2,LGDG,0.39
3,IKPA,≤ 0.25
4,YKHD,≤ 0.25
5,TNPV,≤ 0.25
6,YHGA,≤ 0.25
7,TDAQ,13.4
8,LTAQ,≤ 0.25
9,FDAQ,≤ 0.25
10,KSAQ,≤ 0.25
11,TSAQ,19.6
12,NSAQ,≤ 0.25
13,EETH,≤ 0.25
14,DEAP,≤ 0.25
15,LAGN,≤ 0.25
16,GGLE,≤ 0.25
17,MLEW,≤ 0.25
18,NEHL,≤ 0.25
19,NEHS,≤ 0.25
20,YYHL,≤ 0.25
21,TEHS,18.1
22,YYHY,≤ 0.25
23,TEHI,14.2
24,TEHF,3.55

row,Variant,enrichment ratio
1,NEHY,≤ 0.25
2,YYHS,≤ 0.25
3,TEHP,≤ 0.25
4,TEHL,12.5
5,TEHY,11.4
6,PQEA,≤ 0.25
7,YVFQ,≤ 0.25
8,IQHV,≤ 0.25
9,PPCA,≤ 0.25
10,ETDW,≤ 0.25
11,MNWM,4.81
12,MNTC,≤ 0.25
13,TNTM,31.2
14,MNTS,≤ 0.25
15,MLTM,4.75
16,TNCL,0.276
17,MNTM,18.9
18,TNRM,≤ 0.25
19,MNTI,13.1
20,KHVC,≤ 0.25
21,QGRV,≤ 0.25
22,HNCH,≤ 0.25
23,VGDV,≤ 0.25
24,NEGH,≤ 0.25

row,Variant,enrichment ratio
1,SGGQ,14.9
2,SGSQ,12.9
3,SRIQ,≤ 0.25
4,SGGK,≤ 0.25
5,SGKA,≤ 0.25
6,SGIE,≤ 0.25
7,SGHP,≤ 0.25
8,SGMQ,15.4
9,SGIQ,11.9
10,SGGA,8.12
11,SGDS,≤ 0.25
12,TGMQ,≤ 0.25
13,AGYL,4.28
14,QKLN,≤ 0.25
15,QYFC,≤ 0.25
16,SGFQ,2.13
17,EDPV,≤ 0.25
18,PQAT,≤ 0.25
19,MKML,≤ 0.25
20,FAML,6.33
21,MAKL,≤ 0.25
22,NRML,≤ 0.25
23,VKML,≤ 0.25
24,TEML,28.6

row,Variant,enrichment ratio
1,PTML,≤ 0.25
2,VRML,≤ 0.25
3,HKML,≤ 0.25
4,MAML,25.7
5,TKML,19.2
6,MEML,12
7,SWHC,≤ 0.25
8,WHRD,≤ 0.25
9,PISS,≤ 0.25
10,LFSF,≤ 0.25
11,RFYN,≤ 0.25
12,DIQW,≤ 0.25
13,IIYH,≤ 0.25
14,MTML,4.85
15,MIML,14
16,MMML,≤ 0.25
17,MIWL,3.25
18,MCML,17.5
19,MIRL,≤ 0.25
20,KEPP,≤ 0.25
21,HSFC,≤ 0.25
22,TLKM,≤ 0.25
23,CNFF,≤ 0.25
24,QNDV,≤ 0.25

row,Variant,enrichment ratio
1,HFMM,≤ 0.25
2,MGTA,≤ 0.25
3,MGAM,14.1
4,MGMM,37.6
5,MFMM,≤ 0.25
6,MGTS,≤ 0.25
7,MGTI,12.5
8,MGCK,3.89
9,MGDH,≤ 0.25
10,MGTH,≤ 0.25
11,MGTM,13.6
12,MGTC,0.695
13,HMRE,≤ 0.25
14,WQTY,≤ 0.25
15,YKIG,≤ 0.25
16,VGNS,≤ 0.25
17,HWDL,≤ 0.25
18,SSRL,≤ 0.25
